These results are taken from PubChem BioAssay AID686978 (National Center for Advancing Translational Sciences (NCATS), 2013).

Out of some 420,000 compounds screened, about 64,000 (15%) were called active. Another 27% or so got no clear call; they are omitted. The call rests on the fitted dose curve; in most records, active means well fitted inhibition curve with a large enough effect; inconclusive means small, poorly fitted or top-dose-only effect; inactive means flat fitted curve, though single readings scatter. These entries were drawn from the full list. A call without a number means that no potency is given here.
Potency means the concentration at half of the fitted maximal effect.

This assay can be described thus: qHTS for Inhibitors of human tyrosyl-DNA phosphodiesterase 1 (TDP1): qHTS in cells in absence of CPT. Further: nearly all actives have a fitted effect of over 55% in size. The conditions noted are these: DT40 Tdp1-/- hTDP1 cells, no CPT, ATP luminescence, 48 h; activity change, negative = growth inhibition: at 46.2 µM (top of the series). The gist of the method: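 Compound effects on proliferation are scored in DT40 Tdp1-/-;hTDP1 cells in the absence of CPT. ATP levels (CellTiter-Glo luminescence) are recorded after a ≥48 hr, 37 °C incubation.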
With `CC(C)OC(=O)CC(=O)CC(O)c1cccc([N+](=O)[O-])c1` (centres undefined), the Potency entry was “inactive”.

Turning to `O=C(NC1CCN(Cc2ccccc2)CC1)c1ccc(Oc2cc(Cl)cc(Cl)c2)o1`, the Potency was 18.4 µM (active).

In the case of `COc1ccc(NC(=O)CCCOc2ccc(C(C)=O)cc2)cc1S(=O)(=O)N1CCCCC1`, the Potency is 25.9 µM (active).

Regarding `O=C(N/N=C/c1ccccn1)C12CC3CC(CC(C3)C1)C2`, the Potency entry is “inactive”.

With `OCc1nc(CO)n(Cc2ccccc2)n1`, the Potency entry is “inactive”.

On to `COc1ccccc1N(CC(=O)Nc1ccc(C(F)(F)F)cc1)S(C)(=O)=O`, for which the Potency result was “inactive”.

Consider `CC(C)NC(=O)CSc1nnc(COc2ccccc2Cl)o1`, for which the Potency result was “inactive”.

On to `O=C(/C=C/Sc1ncn[nH]1)c1ccc(Cl)cc1`, for which the Potency was 2.59 µM (active).

Take `CC(C)CC(=O)NCC(c1ccc2c(c1)OCO2)N1CCN(c2ccc(F)cc2)CC1` (centres undefined): the Potency is 25.9 µM (active).

`CCn1c(SCC(=O)Nc2ccc(Br)cc2)nc2sc3c(c2c1=O)CCN(C)C3`: the Potency result was “inactive”.

On to `CC1CCN(C(=O)CCNC(=O)c2ccccc2)CC1`, for which the Potency result was “inactive”.

Take `CCOCCC(=O)Nc1ccc2c(c1)c(=O)n(C)n2-c1ccc2ccccc2c1`: the Potency was 5.8 µM (active).

With `O=C(CSCc1ccccc1)Nc1ccccc1`, the Potency entry was “inactive”.

For `O=C(O)c1ccc(NC(=O)c2cccs2)cc1`, the Potency entry was “inactive”.

For the compound `COc1ccc(Cl)cc1NC(=O)CSc1nc(=O)[nH]c2c1CCCC2`, the Potency result is “inactive”.

With `N#Cc1cccc(CSc2nnc(CCCO)n2-c2ccccc2)c1`, the Potency entry is “inactive”.

As to `COc1ccc(NC(=O)CN(C)C(=O)Cc2coc3cc(C)c(C)cc23)cc1`, the Potency result was “inactive”.

On to `COc1ccc(NS(=O)(=O)c2ccc(C)c(C(=O)NNC(=O)c3csc(N4CCOCC4)n3)c2)cc1`, for which the Potency result is “inactive”.

In the case of `Cc1cc[n+](-c2[nH]c(=O)sc2/C=N/NC(=O)c2ccccc2[O-])cc1C`, the Potency result is “inactive”.

`CC1(C(=O)NS(=O)(=O)c2ccccc2)CCN1C(=O)c1ccccc1` (centres undefined): the Potency result is “inactive”.

As for `CCOc1ccc(OCC(=O)Nc2c3c(nn2C(C)(C)C)CS(=O)(=O)C3)cc1`, the Potency result was “inactive”.

In the case of `CCOC(=O)Cn1c(SC)nc2sc3c(c2c1=O)CC(C)(C)OC3`, the Potency is 14.6 µM (active).

Consider `O=C(Nc1nnc(-c2ccccc2F)s1)c1ccccc1F`, for which the Potency result was “inactive”.

`Cc1ccc(C)c(NC(=O)CSc2nnc(Cc3cccn3C)n2-c2ccc(F)cc2)c1`: the Potency result was “inactive”.

As for `CCOc1ccc(C2/C(=C(/O)c3ccc4c(c3)CC(C)O4)C(=O)C(=O)N2CCCn2ccnc2)cc1` (centres undefined), the Potency entry is “inactive”.

For the compound `COc1ccccc1N1CCN(C(=O)c2cc(=O)c3cc(C)ccc3o2)CC1`, the Potency is 23.1 µM (active).

In the case of `Cc1cc(C)cc(C(=O)NC(CC(N)=O)c2ccc(N3CCC(N4CCCCC4)CC3)c([N+](=O)[O-])c2)c1` (centres undefined), the Potency result is “inactive”.

As for `O=C(Cc1cccs1)NCc1cccc(C(F)(F)F)c1`, the Potency result was “inactive”.

For `Cc1nnc(C(=O)NC(C)(C)c2nc(C(=O)NCc3ccc(F)cc3)c(O)c(=O)n2C)o1`, the Potency result was “inactive”.

As for `COC(=O)c1sccc1NS(=O)(=O)c1ccc(F)cc1F`, the Potency result was “inactive”.

As for `O=C(COc1cc(Cl)c(Cl)cc1Cl)NCCc1ccccn1`, the Potency result was “inactive”.

Turning to `COc1cc(C(=O)N(Cc2ccc(N(C)C)cc2)C2CCS(=O)(=O)C2)cc(OC)c1OC` (centres undefined), the Potency result was “inactive”.

On to `C[C@]12C=CC(=O)C=C1CC[C@@H]1[C@@H]2C(=O)C[C@@]2(C)[C@H]1CC[C@]2(O)C(=O)CO`, for which the Potency result is “inactive”.

As to `CC(C)C(C)NC(=O)COc1ncnc2ccccc12` (centres undefined), the Potency result is “inactive”.

For the compound `O=C1C2C3C=CC(C3)C2C(=O)N1c1ccc(S(=O)(=O)Nc2nccs2)cc1` (centres undefined), the Potency entry was “inactive”.

For `COCCNC(=O)c1ccc(S(=O)(=O)c2ccc(Cl)cc2)c(NC(C)=O)c1`, the Potency entry is “inactive”.

For the compound `CCn1c(/C=N/NC(=O)c2ccc(OC)cc2)nc2ccccc21`, the Potency was 16.4 µM (active).

In the case of `COc1cc2[nH]c(O)c(C=O)c2cc1OC`, the Potency result is “inactive”.

Consider `CCOC(=O)c1cn(CC(=O)Nc2ccc(C(C)C)cc2)nn1`, for which the Potency entry is “inactive”.

In the case of `Cc1oc(CC(C)C)c(CN2CCCC2)c1C(=O)O`, the Potency result was “inactive”.

Consider `CCCOc1ccc(N2C(=O)CC(N(CCc3ccc(S(N)(=O)=O)cc3)C(C)=O)C2=O)cc1` (centres undefined), for which the Potency result was “inactive”.

Regarding `COc1ccc(C(=O)c2c(C)oc3cc([N+](=O)[O-])c(O)c([N+](=O)[O-])c23)cc1`, the Potency entry is “inactive”.

On to `CC(C)C(=O)Nc1nnc(Sc2ccc(N(C)C)cc2)s1`, for which the Potency entry was “inactive”.

Regarding `CC1=CC=CC2=N/C(=N\S(=O)(=O)c3ccc(F)cc3F)c3ccccc3CN12`, the Potency result was “inactive”.

With `CC(=O)Nc1ccc(OCC(=O)NCc2ccc(C)cc2)cc1`, the Potency result is “inactive”.

As to `CCCc1ccc(OCC(O)CN2CCN(CCO)CC2)cc1` (centres undefined), the Potency entry was “inactive”.

For `CCn1nc(C)c(NC(=O)/C=C/c2ccc(OC)c(COc3ccc(Br)cc3)c2)c1C`, the Potency was 20.6 µM (active).

Regarding `O=C(O)C(c1ccccc1)N1C(=O)/C(=C\c2ccc(-c3cccc(Cl)c3)o2)SC1=S` (centres undefined), the Potency entry is “inactive”.

Turning to `COc1ccccc1CNc1ncnc2ccc(-c3ccc4c(c3)OCO4)cc12`, the Potency entry was “inactive”.

Consider `Cc1ccc2[nH]c(=O)c(COC(=O)c3ccccn3)cc2c1`, for which the Potency entry was “inactive”.

In the case of `CCOC(=O)c1ccc(N2C(=O)CC(N3CCN(C(=O)c4ccccc4)CC3)C2=O)cc1` (centres undefined), the Potency entry is “inactive”.

On to `Cc1ccc2c(NC(=O)C3CC3)cccc2n1`, for which the Potency entry is “inactive”.

For the compound `O=C(Nc1ccc2c(c1)OCO2)c1cc(-c2cccc(Cl)c2)on1`, the Potency entry is “inactive”.

With `Cc1ccc(C(=O)Nc2ccc(OCc3cc(=O)n4c(C)csc4n3)cc2)cc1`, the Potency result is “inactive”.

With `CC(=O)N1CCC(C(=O)OCc2ccc(Cl)cc2)(c2ccccc2)CC1`, the Potency was 11.6 µM (active).

For the compound `O=C(Nc1cccc(C(F)(F)F)c1)c1ccc(N2CCNCC2)c([N+](=O)[O-])c1`, the Potency is 18.4 µM (active).

Turning to `O=C(CC1N=C2c3ccccc3N=C(SCc3ccccc3Cl)N2C1=O)NCc1ccco1` (centres undefined), the Potency entry is “inactive”.

`CN(C(=O)c1ccccc1)c1nccnc1C#N`: the Potency result is “inactive”.

`COc1ccc(Cl)cc1N(CC(=O)N/N=C/c1ccc(OCC(N)=O)cc1)S(C)(=O)=O`: the Potency result is “inactive”.

For the compound `COc1cccc(CNC(=O)Cn2ncn3c(cc4ccccc43)c2=O)c1`, the Potency entry is “inactive”.

Regarding `CC(=O)N1CCN(C(=O)Nc2cccc(C(F)(F)F)c2)CC1`, the Potency entry is “inactive”.

For `COc1cccc(C(=O)Nc2ccc(N3CCCC3)cc2)c1`, the Potency is 8.2 µM (active).

On to `CCOc1ccc(C(=O)N(Cc2ccc(N(C)C)cc2)C2CCS(=O)(=O)C2)cc1` (centres undefined), for which the Potency entry was “inactive”.

As to `C/C(=C\c1ccco1)CN1CCC(N2CCC(C(=O)N3CCOCC3)CC2)CC1`, the Potency entry was “inactive”.

With `O=C1CCCC(O)=C1N=Nc1ccc2ncsc2c1`, the Potency result was “inactive”.

Regarding `Nc1ccc2c(c1)C(=Cc1cccnc1)c1ccccc1-2`, the Potency result was “inactive”.

For `CCCS(=O)(=O)c1c(Nc2ccccc2C)sc(C(=O)c2ccccc2)c1N`, the Potency was 16.4 µM (active).

As to `O=C(CCc1cn(Cc2ccc(F)cc2)c2ccccc12)NC1CCCCC1`, the Potency result is “inactive”.

As to `CCCOCC(O)CC(CC)C(=O)NNC(=S)Nc1ccccc1` (centres undefined), the Potency entry is “inactive”.

As to `CC1(C)OC(=O)C2=C(C[C@@H](C3CCCCC3)O[C@@H]2c2ccc(Cl)cc2)O1`, the Potency was 20.6 µM (active).

`CCC(=O)N1CCN=C1SCc1ccc(F)cc1`: the Potency entry was “inactive”.

Consider `COc1ccc(-c2nc3cc(C)ccn3c2NC2CCCCC2)cc1SC1CCCCC1`, for which the Potency was 20.9 µM (active).

In the case of `CCOc1ccc(-c2cc3nc(C4CCN(C(=O)OC(C)(C)C)CC4)c(C(=O)Nc4ccc(C(=O)OC)cc4)cn3n2)cc1`, the Potency result was “inactive”.

`O=c1c(CCc2ccccc2)nc2cncnc2n1C1CC1`: the Potency result was “inactive”.

For `Cc1nn(C)cc1CNC(=O)Nc1ccc(Cl)cc1`, the Potency entry is “inactive”.

As to `COC(=O)c1ccccc1NC(=O)Cn1c(=O)n(-c2cccc(C(F)(F)F)c2)c(=O)c2c(C)c(C)sc21`, the Potency entry was “inactive”.

As for `NNC(=O)c1cnn(-c2ccccc2)c1C(F)(F)F`, the Potency result is “inactive”.

Consider `COc1cc(CN(C)Cc2nc3cc(C(F)(F)F)ccc3c(=O)[nH]2)ccc1OC(F)F`, for which the Potency was 18.4 µM (active).

On to `CC(=O)C1(C)N(O)C(C)(C)C(c2cccs2)=[N+]1[O-]` (centres undefined), for which the Potency entry is “inactive”.

As for `CCn1cc(C(=O)N(C)Cc2ccccc2)c(=O)c2cc(S(=O)(=O)N3CCCCCC3)ccc21`, the Potency result is “inactive”.

On to `COc1cccc(N(CC(=O)NCCSc2ccccn2)S(C)(=O)=O)c1`, for which the Potency entry is “inactive”.

`COc1ccc(Cl)cc1S(=O)(=O)Nc1cccc(C(=O)O)c1`: the Potency entry is “inactive”.

Take `CC1(C)O[C@@H]2[C@H](O1)[C@@H](COS(=O)(=O)O)O[C@H]2n1ccc(=O)[nH]c1=O`: the Potency result is “inactive”.

`O=C(CN1C(=O)c2ccccc2S1(=O)=O)NC1CCCCC1`: the Potency entry was “inactive”.

Turning to `Cc1cc(Cl)c(S(=O)(=O)Nc2ccc3c(c2)OCCO3)cc1OCC(N)=O`, the Potency result was “inactive”.

Regarding `Cc1cc(NC(=O)CSc2nnc(Nc3ccccc3F)s2)no1`, the Potency result was “inactive”.

On to `Cc1ccc(N(C(=O)C(F)(F)F)C(C(=O)NC2CCCCC2)c2ccncc2)cc1C` (centres undefined), for which the Potency was 18.4 µM (active).

For `CCC1(CC)NC(=O)N(CC(=O)OCC(=O)NC(=O)c2ccccc2)C1=O`, the Potency result is “inactive”.

Consider `COc1ccc(CCNC(=O)COC(=O)/C=C/c2cccs2)cc1OC`, for which the Potency result is “inactive”.

On to `COc1ccc(-c2cc(NC=O)c3ncc(-c4ccccc4)n3c2)cc1OC`, for which the Potency was 8.2 µM (active).

Regarding `Cc1cc(C)c2c3c(sc2n1)C(c1ccccc1)C(C#N)=C(N)O3` (centres undefined), the Potency entry was “inactive”.

On to `COc1cc(C2C(C#N)=C(N)Oc3n[nH]c(-c4ccccn4)c32)cc(OC)c1OC` (centres undefined), for which the Potency result was “inactive”.

For `CCOc1c2ccc(C(=O)NCc3ccc(OC(F)(F)F)cc3)cc2nn1C`, the Potency entry was “inactive”.

For the compound `CNC(=O)C1CC(=O)N(c2ccc(OCC(=O)Nc3ccccc3C)cc2)C1` (centres undefined), the Potency entry is “inactive”.

Consider `CCCOc1ccc(-c2nc(N)n[nH]2)cc1`, for which the Potency result was “inactive”.

As for `CCCC(=O)n1nc(NCc2ccc(OC)cc2)nc1NCc1ccc(OC)cc1`, the Potency result was “inactive”.

As to `CC1CCCC(NC(=O)c2cc(-c3ccncc3)nc3ccccc23)C1C` (centres undefined), the Potency was 23.1 µM (active).

Turning to `CN(C)c1nc(NN)nc(Nc2ccc(F)cc2)n1`, the Potency result was “inactive”.

Consider `Fc1ccc(CN2CCc3nc(Nc4ccccc4)ncc3C2)cc1F`, for which the Potency was 20.6 µM (active).

With `COc1ccc(CNC(=O)C(C)NCc2ccccc2Cl)cc1` (centres undefined), the Potency result was “inactive”.

Consider `COc1ccc(C(=O)NC(=S)N2CCNC(=O)C2CC(=O)OC(C)C)cc1` (centres undefined), for which the Potency entry was “inactive”.

Consider `C/C(=N/OC(=O)c1ccc(Br)cc1)c1ccc(C)cc1`, for which the Potency result is “inactive”.

With `Cc1occc1-c1nnc(SCC(=O)NC2CCCCC2)o1`, the Potency entry was “inactive”.

For `COc1cccc(C(=O)NC(=O)Nc2nc(C)cc(C(F)(F)F)n2)c1`, the Potency entry was “inactive”.
